{"source": "PubChem BioAssay AID1508600", "about": "(Functional Genomics Laboratory (NCATS/FGL), 2020)", "note": "In all, about 53,000 sequences went through this assay and about 3,700 (7%) were called active.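 Rule for the calls: active = gene knockdowns whose robust z-score for IL-1 alpha signal is at least 2 or at most -2, so actives lie on both sides; inactive = the rest.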 Many of the other results were omitted from the sample, so actives are more common in it than they were."}
{"assay": "Components of the Cytosolic LPS Sensing Pathway: Gene Identification via Genome-wide siRNA Screen;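 note: robust z of the log signal after scaling to non-targeting control siRNA wells of the plate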", "conditions": "RAW264.7 macrophages, IL-1a HTRF, actives lie on both sides, screened at 100 nM (by protocol), cells primed 5 h with Pam3CSK4 first", "summary_of_the_method": "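Knockdown: 100 nM siRNA, 48h, RAW264.7. Stimulation: Pam3CSK4 5 h, then LipidA via TransIT-TKO 24 h. Output: supernatant IL-1a HTRF, negative-control-normalized, log robust z-score; viability by CellTiter-Glo.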"}
{"sequence": "GGGUACCUCGUGGUACAUUTT against Rapgef3", "z-score": "0.352 (inactive)"}
{"sequence": "GGCAUCAAAGACAAUACAATT against Vmn1r15", "z-score": "3.19 (active)"}
{"sequence": "GGGCUGUGGAAACAAUUUATT against Zpld1", "z-score": "2.32 (active)"}
{"sequence": "GGAACUUCACUUUUAACACTT against Il33", "z-score": "-0.534 (inactive)"}
{"sequence": "GGUAGUGAGUACUUUGGAATT against Amy2a5", "z-score": "-1.16 (inactive)"}
{"sequence": "GGCUCCUGUGCAUAUCUAATT against Olfr116", "z-score": "-0.449 (inactive)"}
{"sequence": "GGGAUCAAUUUUGAAGAAUTT against Jmjd4", "z-score": "-0.398 (inactive)"}
{"sequence": "GCGAUUAACGGAUCGUACCTT against Letmd1", "z-score": "0.192 (inactive)"}
{"sequence": "GGCAGCAGCAAGUUUCUUCTT against Rbm38", "z-score": "-2.31 (active)"}
{"sequence": "GGAUUUGCCUACACAUAUGTT against Nqo1", "z-score": "0.362 (inactive)"}
{"sequence": "GCUGUCUCUACGUUGGAGATT against Adamts2", "z-score": "0.145 (inactive)"}
{"sequence": "GGUCGUAUGGUGCUCAAGATT against Pira1", "z-score": "-1.76 (inactive)"}
{"sequence": "GGGUAAACUGUGGAGAAAUTT against Fam214b", "z-score": "-0.833 (inactive)"}
{"sequence": "GGUUUGAAGAUGAUGCCUCTT against Nfkbil1", "z-score": "-0.848 (inactive)"}
{"sequence": "GAAAAUGGUCACUACUGAGTT against S100a8", "z-score": "-0.0863 (inactive)"}
{"sequence": "GCAAGUACGCUGCUCUGUCTT against Eif4b", "z-score": "0.397 (inactive)"}
{"sequence": "GGCAUCCUGAGAGAACUCATT against Insyn1", "z-score": "-2.27 (active)"}
{"sequence": "GGUCAUUGCAUCUGACAAGTT against Pcdha2", "z-score": "0.109 (inactive)"}
{"sequence": "CGUUGUGAGGUUAUACGACTT against Tbc1d20", "z-score": "-0.862 (inactive)"}
{"sequence": "GGGUUUCUUCGUGUCUAUUTT against Pth2r", "z-score": "1.56 (inactive)"}
{"sequence": "GGUACUUGUACUAAUCGCUTT against Lpcat2", "z-score": "0.683 (inactive)"}
{"sequence": "CCAAGCUAUUGGCCCUGACTT against Defb38", "z-score": "0.251 (inactive)"}
{"sequence": "GCAUUCAGUUGGGACAGUATT against Hsh2d", "z-score": "0.443 (inactive)"}
{"sequence": "GGCUCAAGAAAGUGAAUGATT against Myog", "z-score": "-1.14 (inactive)"}
{"sequence": "GGCUGGGAAAAAAAAAGAATT against Ifi205", "z-score": "0.704 (inactive)"}
{"sequence": "CACGGUACAGUACGAUUGATT against Rcan2", "z-score": "0.143 (inactive)"}
{"sequence": "GGUUUUCACCAUAUGCAGCTT against Zfp353-ps", "z-score": "0.267 (inactive)"}
{"sequence": "GGUCGCUACAAGAUGACUUTT against Hapln4", "z-score": "0.289 (inactive)"}
{"sequence": "ACUUCCUGAUUGAGAGAAATT against Olfr497", "z-score": "-0.319 (inactive)"}
{"sequence": "GGGUAGGCAAAGUUUUCAATT against 1700029M20Rik", "z-score": "4.63 (active)"}
{"sequence": "CGAUAAGAACACCUAUAUUTT against Sf3b1", "z-score": "-3.26 (active)"}
{"sequence": "GGCUCUGCUGGAUAUCAUGTT against Med24", "z-score": "-1.08 (inactive)"}
{"sequence": "GGAUUUGUAGUUCAUCUCATT against Olfr77", "z-score": "0.0834 (inactive)"}
{"sequence": "GGCACUACCACAAGUAUAGTT against 1700073E17Rik", "z-score": "0.0893 (inactive)"}
{"sequence": "GGUUCAGCUGGUCCUAUCUTT against Olfr1099", "z-score": "-2.07 (active)"}
{"sequence": "CCAUAAGGUAACCUGUACATT against Serpinb1c", "z-score": "-0.244 (inactive)"}
{"sequence": "GGUGUAGGCUGUCCAAUAATT against Rtel1", "z-score": "0.74 (inactive)"}
{"sequence": "CGAGGACAAAAAUACCGACTT against Supt6", "z-score": "-1.51 (inactive)"}
{"sequence": "CCCGACCACGUGUUUAUUGTT against Tnfsf12", "z-score": "-1.68 (inactive)"}
{"sequence": "GGAUAGUUUGGUAAUGAAATT against Cds1", "z-score": "-0.748 (inactive)"}
{"sequence": "GCCUACUCCCAAGAGGAAATT against Gprc5a", "z-score": "2.32 (active)"}
{"sequence": "GCAGUGUCCAAAGCACUUUTT against Slc6a9", "z-score": "-1.14 (inactive)"}
{"sequence": "CGUGACAUGCACGACUUCUTT against Tac2", "z-score": "1.49 (inactive)"}
{"sequence": "GGAUUUUAGUGAAUUCCAUTT against Asah1", "z-score": "0.0675 (inactive)"}
{"sequence": "GGAUGGUCUUAGGAUUACGTT against Fgf15", "z-score": "2.04 (active)"}
{"sequence": "CUUUAUGGGUCGUGGAGGATT against Hnrnpa3", "z-score": "-1.12 (inactive)"}
{"sequence": "CGGCACUAGGAAGCUUUUATT against Inpp5a", "z-score": "-0.185 (inactive)"}
{"sequence": "GGAGAUCCUGGAAGACUUCTT against Ocstamp", "z-score": "2.18 (active)"}
{"sequence": "CCUUAGCAAUGGGAUUGAUTT against Rasl12", "z-score": "0.448 (inactive)"}
{"sequence": "GGAAUACGUAUACUUCAGCTT against Dipk1c", "z-score": "0.495 (inactive)"}
{"sequence": "GGUCUCUAGUGGAAAAGCATT against A430093F15Rik", "z-score": "-3.05 (active)"}
{"sequence": "CCCAUAAGGGUGAAAUUCGTT against Tax1bp1", "z-score": "0.444 (inactive)"}
{"sequence": "GGAUAAAGGCAAAGACAAATT against Rsrc1", "z-score": "0.891 (inactive)"}
{"sequence": "CGUAUAAUAACUCCUUAUCTT against Hoxa1", "z-score": "2.17 (active)"}
{"sequence": "CCCUGGUAAACACCAAUAGTT against Ctnna1", "z-score": "0.849 (inactive)"}
{"sequence": "GGAAGACAUAUUUCAACAGTT against Ehhadh", "z-score": "-1.37 (inactive)"}
{"sequence": "GCCCUUUCCGUCUGAAAUCTT against Hydin", "z-score": "2.06 (active)"}
{"sequence": "GCAACCUGCAGGCAGUAACTT against Nolc1", "z-score": "0.207 (inactive)"}
{"sequence": "GGUUUGUGGUGAACUUUCATT against Lgals9", "z-score": "0.707 (inactive)"}
{"sequence": "GGUUUCAGAGCUAAACCCUTT against Larp4b", "z-score": "0.235 (inactive)"}
{"sequence": "GGAUAUCACCUUCGAGAUATT against Ankrd7", "z-score": "-0.0496 (inactive)"}
{"sequence": "GAUACAGAAUGUCUCAUCCTT against Olfr1128", "z-score": "0.307 (inactive)"}
{"sequence": "GGAAAUCGAUAGUUUCUUCTT against Olfr1302", "z-score": "-0.0687 (inactive)"}
{"sequence": "CCAGGACAAUAACUCUGAGTT against Aatk", "z-score": "-1.28 (inactive)"}
{"sequence": "CGGCAAAAUUAGCUAUUCATT against Exosc4", "z-score": "0.489 (inactive)"}
{"sequence": "GCGGUGUGCUGGAUAAUUCTT against Vit", "z-score": "-1.63 (inactive)"}
{"sequence": "GAUGACUAGCUCUACUUUATT against Olfr738", "z-score": "-0.0882 (inactive)"}
{"sequence": "GGCCAUAGUGAAGAAAGAATT against Plaat3", "z-score": "-0.754 (inactive)"}
{"sequence": "CGUCAAUUCACACCAUUCATT against Gsk3a", "z-score": "-1.25 (inactive)"}
{"sequence": "GGCAGAAGUCCAACUUCUUTT against Pirt", "z-score": "-0.363 (inactive)"}
{"sequence": "CCCUUACAACUCAAGUAUCTT against Lrig3", "z-score": "2.1 (active)"}
{"sequence": "CCUUAGGACAAGUAUUCUGTT against Cbx6", "z-score": "0.47 (inactive)"}
{"sequence": "CGAGAUUGUGCUGAUAGAGTT against Nptx2", "z-score": "0.533 (inactive)"}
{"sequence": "GGCCUUGAUUCAAUUCAACTT against Tgm6", "z-score": "0.812 (inactive)"}
{"sequence": "GGAAUAUCCCAACAUCUGUTT against Upp1", "z-score": "-0.899 (inactive)"}
{"sequence": "CCUACUGGUUGAAAAUAUUTT against Tceanc2", "z-score": "1.16 (inactive)"}
{"sequence": "GGAAAAAUGGUCUGUAAAATT against Adck2", "z-score": "0.508 (inactive)"}
{"sequence": "GGAAGCGUGGAAGUCUACGTT against Kcnj16", "z-score": "0.277 (inactive)"}
{"sequence": "CCAGCUUCCUCGUAAGUGATT against Hsf4", "z-score": "-1.71 (inactive)"}
{"sequence": "GGAAGUCCACAUUGCUGGUTT against Slc2a9", "z-score": "1.85 (inactive)"}
{"sequence": "CGUGGAUGAUACCAAAAUGTT against Igsf21", "z-score": "-0.73 (inactive)"}
{"sequence": "CGGUCCCAAACGGUCAAGUTT against Tafa2", "z-score": "1.69 (inactive)"}
{"sequence": "GGAAGCCACGGUCAUGUGUTT against Trim9", "z-score": "0.746 (inactive)"}
{"sequence": "GGUAAAAACCCAGAGAUGATT against Rem2", "z-score": "0.616 (inactive)"}
{"sequence": "GCCUUGUCUAUAGGACUGUTT against Grm6", "z-score": "-0.00801 (inactive)"}
{"sequence": "GGAAAAGUAUUGGUAGACGTT against Steap4", "z-score": "-1.73 (inactive)"}
{"sequence": "CCCAAAGUGCUUUACAAUGTT against Aard", "z-score": "2.1 (active)"}
{"sequence": "UUGAACAGUGGAACAAUGATT against Fbxo27", "z-score": "2.59 (active)"}
{"sequence": "GUGCAGGUCCUAAUCUGAATT against Asb1", "z-score": "2.15 (active)"}
{"sequence": "GCACCCUAAUGUGAUCGCATT against Cdk19", "z-score": "-1.34 (inactive)"}
{"sequence": "GCAGGAGUAUUGCCAAGGATT against Csf1", "z-score": "-0.404 (inactive)"}
{"sequence": "GGAAAAACUACUCAAGGAGTT against Evi5l", "z-score": "-0.0731 (inactive)"}
{"sequence": "GGUUUUGAGAAGAUAACUCTT against Zfp236", "z-score": "0.67 (inactive)"}
{"sequence": "GGCGAUGAAGAAGUAAUUUTT against Appl2", "z-score": "-1.2 (inactive)"}
{"sequence": "GGAGCUUCGGGAGAUGAUUTT against Fdxr", "z-score": "0.357 (inactive)"}
{"sequence": "GGAGACUACUUUGUGUUUUTT against Ermp1", "z-score": "0.933 (inactive)"}
{"sequence": "GGUGAUUCCAUUACCUAGUTT against Pde12", "z-score": "0.572 (inactive)"}
{"sequence": "GGUGAUGCCUGUGAAGACATT against Il3ra", "z-score": "2.04 (active)"}
{"sequence": "GCUAAGGCUUGGAAUGACATT against Maged1", "z-score": "-0.105 (inactive)"}
{"sequence": "CCGCUUUCGGCAAGUAUGGTT against Rbmxl2", "z-score": "1.64 (inactive)"}
{"sequence": "GGCGGAGUUCUCAAGACUUTT against Nudt18", "z-score": "3.55 (active)"}
{"sequence": "GGGUAACUAUUGGACUAACTT against Gabrq", "z-score": "-0.262 (inactive)"}
{"sequence": "GGAUUUAAUGGUAAAUCACTT against Relch", "z-score": "0.034 (inactive)"}
{"sequence": "GGUUUUGUGGGAAGAGUCATT against Ccdc163", "z-score": "-2.99 (active)"}
{"sequence": "GCAGUACUAAGGAAGAUAUTT against Nudcd1", "z-score": "-0.842 (inactive)"}
{"sequence": "GCUUGCUAGAUUGGUGUUGTT against Arhgap17", "z-score": "3.32 (active)"}
{"sequence": "GGAGUUCUGUCCAUUUUGATT against Olfr1198", "z-score": "0.45 (inactive)"}
{"sequence": "GCCUUGACCUGAUUUCUACTT against Tas2r131", "z-score": "-0.525 (inactive)"}
